From PubChem
Tgondii IFNg – T. gondii growth inhibition under IFN-gamma | AID 1259416 | activity change, negative = inhibition, % (concentration not given with the values) | actives 3.8% (n = 69,000) | Toxoplasma gondii growth in IFN-gamma-treated host cells; active compounds read low; in the data active = activity change below about -70%, passing the limit was not always enough;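 note: host cells are HeLa cells infected with Toxoplasma gondii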
Each line names hits and unclear results; the compound was inactive in the other large screens; ! = a repeat was not active. The full list was thinned out, with hits kept by preference.

CCc1cnc(N2[C@H](C#N)[C@H](c3ccc(C#Cc4ccccc4F)cc3)[C@@H]2CO)s1	none
CCN1c2ccc(F)cc2C(=O)NC12CCN(C(=O)Cc1cccc(F)c1)CC2	none
CSc1cccc(NC(=O)c2nc(Nc3ccccc3)c3ccccc3n2)c1	none
c1ccc(Cc2nc3ccccc3[nH]2)cc1	none
CN(Cc1nc(-c2ccco2)no1)Cc1cn[nH]c1-c1ccc(F)cc1	none
CC(=O)c1cnc2c(C(=O)NCc3cc(C)cc4c(C)c(C)[nH]c34)cnn2c1C	none
O=C(Nc1ccccc1Cl)c1nc(Nc2ccccc2)c2ccccc2n1	none
C[C@H](CO)N1C[C@H](C)[C@H](CN(C)Cc2ccccc2C(=O)O)OCc2cnnn2CCCC1=O	none
Clc1ccc(-c2nc(NC3CCN(Cc4ccccc4)CC3)c3ccccc3n2)cc1	none
CCc1ccc(S(=O)(=O)N2CCc3nc(CNC(=O)C4CCC4)n(C)c3C2)cc1	none
O=C(c1cnccn1)N1CCC(c2nc3ccc(-c4cccc(F)c4)cn3n2)CC1	Tgondii IFNg -72
O=C(Nc1ccncc1)c1ccc(S(=O)(=O)N2CCCC2)cc1	none
CC(C)n1nnnc1SCC(=O)N1CCN(C(=O)c2ccco2)CC1	none
Cc1ccc(NS(=O)(=O)c2cc3c4c(c2)CCN4C(=O)CC3)c(C)c1	none
COc1cccc(C(=O)N2CCc3c([nH]c4ccccc34)C2c2cccnc2)c1 (stereo not drawn)	Tgondii IFNg -107
CN1CCC2(C=C(C(=O)NC3CC3)c3ccccc32)CC1	none
COCCN1C(=O)CCc2cc(NS(=O)(=O)c3ccc(F)cc3)ccc21	none
C=CC(=O)N1CCC2(CC1)CN(c1ccccn1)CCO2	none
CCc1ccccc1NC(=O)c1cncc(NS(=O)(=O)c2ccc(Br)cc2)c1	none
O=C(Nc1cnn(-c2ncncc2N2CCSCC2)c1)NC1CCCCC1	none
O=C(CCN1CCCC1)NC1(C#Cc2cnc3ccccc3c2)CCCCC1	none
COc1ccccc1S(=O)(=O)N(C)C[C@@H]1OCc2ccccc2-c2ccccc2C(=O)N([C@H](C)CO)C[C@H]1C	none
COc1ccc(Nc2nc(-c3nnc(-c4ccc(C)cc4)o3)nc3ccccc23)cc1Cl	none
CCN(C)Cc1ccc(-c2nc(-c3ccncc3)cc(=O)[nH]2)cc1	none
O=C(c1cn(-c2ccccc2)nn1)N1CCCCC1CCn1cccn1 (stereo not drawn)	none
O=C(CC1CC1)N1CCC2(CCCN2)CC1	none
Nc1nc(=O)n([C@H]2C[C@H](O)[C@@H](CO)O2)cc1F	Tgondii IFNg -88.7
Cc1oc(-c2ccc(NC(=O)c3cccc(N(C)C)c3)cc2)nc1Cn1cccn1	Tgondii IFNg -86
CCN(C[C@@H]1[C@@H](c2ccc(-c3cccnc3)cc2)[C@H](CO)N1C(C)=O)C(C)=O	none
Cc1ccc(-c2nc(CCNC(=O)C(=O)Nc3ccc(F)cc3)cs2)cc1	none
Fc1ccc(CN2CCOCC3(CC(Cn4cnnc4)CO3)C2)cc1 (stereo not drawn)	none
O=C(NCc1ccc(Cl)cc1)c1c(O)c2cccnc2n(-c2ccc(F)cc2)c1=O	Tgondii IFNg -105
O=C(COc1ccc(Cl)cc1)NCc1ccccc1	none
O=c1nc2n(c3c1oc1ccccc13)Cc1ccccc1-2	none
O=C(NCC1CC1)C1CCC2(CCN(CC3CCOCC3)CC2)O1 (stereo not drawn)	none
COc1cc2[nH]c3c(=O)n(CC(=O)N4CCN(c5ccccn5)CC4)cnc3c2cc1OC	none
N#C/C(=C/c1ccc(O)c(O)c1)C(=O)NCCCc1ccccc1	none
O=c1oc2c(O)c(O)cc3c(=O)oc4c(O)c(O)cc1c4c23	none
C[C@]12C[C@H](O)[C@H]3[C@@H](CCC4=CC(=O)CC[C@@]43C)[C@@H]1CC[C@@H]2C(=O)CO	none
Cn1cc(-c2[nH]c3cc(NC(=O)[C@H](N)C4CCCCC4)cc4c3c2C=NNC4=O)cn1	Tgondii IFNg -78
CCCc1ncc(CN2CCCC(c3cc(=O)[nH]c(N4CCCCC4)n3)C2)cn1 (stereo not drawn)	none
COc1ccccc1C(=O)C1C(=O)NC23CCN(C)CC2C1c1cc(Cl)ccc1O3 (stereo not drawn)	Tgondii IFNg -86.6
CN1C(=O)c2cc(NC(=O)Nc3cccc(C#N)c3)ccc2OC[C@H]2O[C@@H](CC(=O)NCc3ccc(Cl)cc3)CC[C@@H]21	none
COc1ccccc1-c1cc(C(=O)O)cc(S(=O)(=O)N2CCN(C)CC2)c1	none
C=C(C)[C@@H]1CC[C@]2(CO)CC[C@]3(C)[C@H](CC[C@@H]4[C@@]5(C)CC[C@H](O)C(C)(C)[C@@H]5CC[C@]43C)[C@@H]12	none
CCOCCCNC(=O)c1nc(-c2cccc(F)c2)n2c1CCCCC2	none
CCCOCCN1CCN(c2ncc(C)c(N(C)C)n2)CC1	none
Fc1c(CN2CCCC2)cccc1Oc1ncccc1C(F)(F)F	none
CCOc1ccccc1NC(=O)c1cnccn1	none
COc1ccc(CNc2nc(-c3nnc(-c4ccccc4)o3)nc3ccccc23)cc1	none
CN1c2ccc(C3=CCCCC3)cc2[C@@H]2[C@@H](CCN2C(=O)c2ccc3c(c2)OCO3)[C@@H]1CO	none
COc1cc(CNc2nc(-c3nnc(-c4ccc(C)cc4)o3)nc3ccccc23)cc(OC)c1OC	none
Cc1nc(-n2cnnc2)ccc1-c1ccc2c(c1)OCO2	Tgondii IFNg -97
O=C(CCC(=O)Nc1ccc(F)c(Cl)c1)NCCc1cnc[nH]1	none
Cc1ccc(C(=O)N2CCC3OCCCC3(COCC3CC3)C2)cn1 (stereo not drawn)	none
CC(C)c1cc(C(F)(F)F)n2nc(C3CCN(S(=O)(=O)N4CCCC4)C3)cc2n1 (stereo not drawn)	none
CCOc1ccc(N(Cc2nc(-c3ccccc3)oc2C)S(=O)(=O)c2ccccc2)cc1	none
CC1=CS(=O)(=O)CC1SC(=S)N(C)C1CCS(=O)(=O)C1 (stereo not drawn)	none
CNc1nc(N2CC[C@@H](c3ccc4ccccc4c3)[C@H](O)C2)ncc1F	none
CN(Cc1ccsc1)C(=O)Cc1nc(-c2ccccc2)n[nH]1	none
CC(=O)c1ccc(NC(=O)N2CCCC(C(=O)c3cccc(OC(C)C)c3)C2)cc1 (stereo not drawn)	none
COC[C@H](NC(=O)c1cnc(C)s1)C(=O)N[C@@H](COC)C(=O)N[C@@H](Cc1ccccc1)C(=O)C1(C)CO1 (stereo partly drawn)	Tgondii IFNg -77.0
CC(C)c1ccc(NC(=O)c2csc(Cc3c(Cl)cccc3Cl)n2)cc1	Tgondii IFNg -84
COc1ccc(-c2ccc(=O)[nH]n2)cc1	Tgondii IFNg -115
C[C@H]1CN([C@@H](C)CO)S(=O)(=O)c2ccc(C#CCC3CCCC3)cc2O[C@H]1CN(C)C(=O)c1cnccn1	Tgondii IFNg -90.6
CN(C)C(=O)NC[C@@]12COC[C@@H]1CN(Cc1ccc3c(c1)OCO3)C2	none
O=c1[nH]c(CN2CCCC3(CCCCC3)C2)nc2c1C1(CCCCC1)Cc1ccccc1-2	Tgondii IFNg -81
CC(C)c1nc(C2CCN(C(=O)CN(C)C3CCS(=O)(=O)C3)CC2)c2cccnc2n1 (stereo not drawn)	none
CC(c1cccc(-c2nccn2Cc2ccoc2)c1)N(C)C (stereo not drawn)	none
COC(=O)C[C@H]1CC[C@@H]2[C@H](COc3ccc(NC(=O)Nc4c(C)noc4C)cc3C(=O)N2C)O1	none
CC(=O)N1CCC(C(=O)NCc2ccccc2)(N(C(=O)c2ccc(C)cc2)c2ccc(C(C)C)cc2)CC1	Tgondii IFNg -98
Cn1cc(COC(=O)Nc2c(Cl)cccc2Cl)c(C(F)(F)F)n1	none
CCC(C)(C)C(=O)OC1CC(C)C=C2C=CC(C)C(CCC3CC(O)CC(=O)O3)C21 (stereo not drawn)	none
CN(CCc1ccccn1)c1nc2ncccc2o1	none
Cc1ccc2c(c1)C(=O)[C@]1(O)CCN(c3ccccc3)C1=N2	none
C=CCNC(=O)c1ccc(-c2ccc(F)c(CO)c2)o1	none
COc1ccc(NC(=O)Cn2ncc3c(N4CCN(c5ccccn5)CC4)ncnc32)cc1Cl	none
